Experimental data: PubChem BioAssay AID1159580 (chemical genetic matrix, 2015)
“And” between values parts separate entries of the source, which are not always exact repeats. Equal values may be shown once. The whole screen tested about 5,500 compounds, of which about 2,000 (36%) were called active. Inconclusive results (about 18%) are left out. Cut-off read from the data, not from the text of the source: active = normalized growth mostly below about 0.91 (no sharp cut-off); inconclusive = no clear call, values can overlap the other calls; inactive = mostly above about 0.92. The list shows a part of the results.

Assay: chemical genetic growth profiling, strain panel (AID 1159580);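 note: tested at 20 µM; growth read once vehicle control cultures reached saturation at 30 °C; 1 = growth at the plate median or of vehicle wells; lower values mean less growth of the strain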
Conditions: S. cerevisiae deletion strains, growth OD

Measured: normalized growth

Cc1ccc(C)c(OCCCC(C)(C)C(=O)O)c1
0.819 (inactive) and 0.823 (active): locus YJL095W, strain BCK1, stronger effect = lower value
active: locus YCL029C, strain bik1, stronger effect = lower value 0.894 | locus YDL035C, strain GPR1, stronger effect = lower value 0.845 | locus YDL185W, strain tfp1, stronger effect = lower value 0.309 | locus YDR101C, strain arx1, stronger effect = lower value 0.872 | locus YDR137W, strain rgp1, stronger effect = lower value 0.699 | locus YDR162C, strain NBP2, stronger effect = lower value 0.832 | locus YDR318W, strain mcm21, stronger effect = lower value 0.866 | locus YDR388W, stronger effect = lower value 0.874 | locus YDR392W, strain spt3, stronger effect = lower value 0.58 | locus YDR502C, strain sam2, stronger effect = lower value 0.852 | locus YGL078C, strain dbp3, stronger effect = lower value 0.485 | locus YGL086W, strain mad1, stronger effect = lower value 0.877 | locus YHR079C, strain IRE1 (second series), stronger effect = lower value 0.869 | locus YHR079C, strain IRE1, stronger effect = lower value 0.833 | locus YIL125W, strain kgd1, stronger effect = lower value 0.356 | locus YJL129C, strain trk1, stronger effect = lower value 0.857
inactive: locus YAL021C, strain ccr4, stronger effect = lower value 0.986 | locus YAL026C, strain drs2, stronger effect = lower value 0.919 | locus YAL030W, strain snc1, stronger effect = lower value 0.981 | locus YBL061C, strain skt5, stronger effect = lower value 0.975 | locus YBR009C, strain hhf1, stronger effect = lower value 0.957 | locus YBR021W, strain FUR4, stronger effect = lower value 0.926 | locus YBR023C, strain chs3, stronger effect = lower value 0.964 | locus YBR171W, strain sec66, stronger effect = lower value 0.948 | locus YBR229C, strain ROT2, stronger effect = lower value 0.939 | locus YBR231C, strain swc5, stronger effect = lower value 0.986 | locus YBR279W, strain paf1, stronger effect = lower value 0.983 | locus YCL011C, strain gbp2, stronger effect = lower value 0.978 | locus YCL016C, strain dcc1, stronger effect = lower value 0.949 | locus YCL061C, strain MRC1, stronger effect = lower value 0.968 | locus YCL069W, strain vba3, stronger effect = lower value 0.987 | locus YCR088W, strain abp1, stronger effect = lower value 0.982 | locus YDL005C, strain med2, stronger effect = lower value 0.982 | locus YDL040C, strain nat1, stronger effect = lower value 0.987 | locus YDL074C, strain BRE1, stronger effect = lower value 0.858 | locus YDL101C, strain DUN1, stronger effect = lower value 0.975 | locus YDL192W, strain arf1, stronger effect = lower value 0.931 | locus YDR001C, strain nth1, stronger effect = lower value 0.973 | locus YDR069C, strain doa4, stronger effect = lower value 0.987 | locus YDR159W, strain sac3, stronger effect = lower value 0.962 | locus YDR195W, strain ref2 1.1 | locus YDR297W, strain sur2, stronger effect = lower value 0.992 | locus YDR334W, strain swr1, stronger effect = lower value 0.99 | locus YDR335W, strain msn5, stronger effect = lower value 0.989 | locus YEL003W, strain gim4, stronger effect = lower value 0.97 | locus YEL037C, strain rad23, stronger effect = lower value 0.979 | locus YEL061C, strain CIN8 (second series), stronger effect = lower value 0.98 | locus YEL061C, strain CIN8, stronger effect = lower value 0.943 | locus YER015W, strain faa2, stronger effect = lower value 1.01 | locus YER016W, strain bim1, stronger effect = lower value 0.976 | locus YER110C, stronger effect = lower value 0.937 | locus YER111C, strain swi4, stronger effect = lower value 0.981 | locus YER155C, strain BEM2 (second series), stronger effect = lower value 1.03 | locus YER155C, strain BEM2, stronger effect = lower value 0.939 | locus YER167W, strain BCK2, stronger effect = lower value 0.959 | locus YFR010W, strain ubp6, stronger effect = lower value 0.991 | locus YGL167C, strain pmr1, stronger effect = lower value 0.963 | locus YGL173C, strain kem1, stronger effect = lower value 0.955 | locus YGL227W, strain vid30, stronger effect = lower value 0.984 | locus YGL240W, strain doc1, stronger effect = lower value 0.999 | locus YGL248W, strain PDE1, stronger effect = lower value 0.914 | locus YGL253W, strain hxk2, stronger effect = lower value 0.975 | locus YGR135W, strain pre9, stronger effect = lower value 0.895 | locus YGR252W, strain gcn5, stronger effect = lower value 0.794 | locus YHR013C, strain ard1, stronger effect = lower value 1.02 | locus YHR027C, strain rpn1, stronger effect = lower value 0.983 | locus YHR094C, strain hxt1, stronger effect = lower value 0.941 | locus YHR129C, strain ARP1, stronger effect = lower value 0.945 | locus YHR142W, strain chs7, stronger effect = lower value 0.957 | locus YHR200W, strain rpn10, stronger effect = lower value 0.924 | locus YIL066C, strain RNR3, stronger effect = lower value 0.936 | locus YIL073C, strain SPO22, stronger effect = lower value 0.891 | locus YIR030C, strain dcg1, stronger effect = lower value 0.931 | locus YJL092W, strain hpr5, stronger effect = lower value 0.979 | locus YJL095W, strain BCK1 (second series), stronger effect = lower value 0.983 | locus YJL115W, strain asf1, stronger effect = lower value 1 | locus YJL134W, strain LCB3, stronger effect = lower value 0.938 | locus YJL154C, strain vps35, stronger effect = lower value 0.994 | locus YJL164C, strain tpk1, stronger effect = lower value 0.979 | locus YJL166W, strain qcr8, stronger effect = lower value 0.975 | locus YJL168C, strain set2, stronger effect = lower value 0.941 | locus YJL187C, strain SWE1 (second series), stronger effect = lower value 0.942 | locus YJL187C, strain SWE1, stronger effect = lower value 0.985 | locus YJR043C, strain POL32, stronger effect = lower value 0.935
0.95 (inactive) and 0.784 (active): locus YHR030C, strain SLT2, stronger effect = lower value
